Laboratory results as given in the supplement of paper PMC11732987, “Enantioselective OTUD7B fragment discovery through chemoproteomics screening and high-throughput optimisation” (Communications Chemistry, 2025).

Tests used:
Experiment in all cases: log2 ratio of Biotin-Ahx-Ub-VS probe labelling (fragment/DMSO); higher = less target engagement (more negative = stronger competition), active = hit call of the paper (q ≤ 0.05, log2 ratio ≤ -1)
Conditions in all cases: compound concentration: 200 uM; treatment time: 3 h
[1] = biological target: USP34 (UniProt Q70CQ2)
Outline: (§1)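 HEK293T lysate (495 µg per sample, in Tris/CHAPS/IGEPAL buffer with protease inhibitors) was exposed in triplicate for 3 h to fragment at 200 µM or to vehicle, then to Biotin-Ahx-Ub-VS at 0.5 µM final for 1 h. Labelled DUBs were enriched on NeutrAvidin, digested with LysC and trypsin, and analysed by diaPASEF LC-MS/MS. Spectronaut label-free quantities were normalised to the global median, and values are average log2 ratios of fragment over vehicle from an unpaired t-test. Only proteins with ≥2 unique peptides were used.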

[2] = biological target: T1, USP36 (UniProt Q9P275)
T1 sequence (whole entry): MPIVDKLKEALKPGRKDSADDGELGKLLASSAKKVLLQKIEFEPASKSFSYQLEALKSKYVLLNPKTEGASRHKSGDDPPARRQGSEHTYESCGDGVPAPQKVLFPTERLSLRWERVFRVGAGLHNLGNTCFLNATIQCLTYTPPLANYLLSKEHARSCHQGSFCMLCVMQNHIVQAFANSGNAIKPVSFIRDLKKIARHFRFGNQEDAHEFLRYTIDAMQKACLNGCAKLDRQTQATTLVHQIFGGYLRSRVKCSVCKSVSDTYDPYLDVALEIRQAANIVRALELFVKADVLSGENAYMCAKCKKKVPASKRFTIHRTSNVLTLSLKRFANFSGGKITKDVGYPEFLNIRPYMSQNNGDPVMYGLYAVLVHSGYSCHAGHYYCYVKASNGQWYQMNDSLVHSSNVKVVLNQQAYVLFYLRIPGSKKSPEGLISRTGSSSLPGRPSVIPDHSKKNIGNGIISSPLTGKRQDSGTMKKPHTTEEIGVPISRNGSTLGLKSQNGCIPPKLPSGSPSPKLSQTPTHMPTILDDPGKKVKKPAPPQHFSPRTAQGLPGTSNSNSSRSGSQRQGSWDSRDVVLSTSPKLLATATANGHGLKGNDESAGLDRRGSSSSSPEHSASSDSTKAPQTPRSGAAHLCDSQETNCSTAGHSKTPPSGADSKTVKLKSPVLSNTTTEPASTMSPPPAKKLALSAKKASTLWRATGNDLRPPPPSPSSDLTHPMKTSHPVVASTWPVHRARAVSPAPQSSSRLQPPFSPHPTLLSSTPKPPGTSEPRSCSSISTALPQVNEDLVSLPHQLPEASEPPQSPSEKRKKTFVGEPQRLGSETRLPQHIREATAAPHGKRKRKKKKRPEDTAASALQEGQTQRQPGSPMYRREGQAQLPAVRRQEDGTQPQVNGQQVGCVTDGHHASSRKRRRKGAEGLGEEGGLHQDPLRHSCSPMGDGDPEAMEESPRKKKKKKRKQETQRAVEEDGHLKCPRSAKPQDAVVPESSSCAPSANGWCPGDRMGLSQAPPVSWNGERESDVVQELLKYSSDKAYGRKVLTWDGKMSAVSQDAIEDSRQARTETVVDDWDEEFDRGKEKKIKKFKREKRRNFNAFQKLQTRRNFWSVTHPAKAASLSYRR
Outline: as §1

[3] = biological target: T2, USP38 (UniProt Q8NB14)
T2 sequence (whole entry): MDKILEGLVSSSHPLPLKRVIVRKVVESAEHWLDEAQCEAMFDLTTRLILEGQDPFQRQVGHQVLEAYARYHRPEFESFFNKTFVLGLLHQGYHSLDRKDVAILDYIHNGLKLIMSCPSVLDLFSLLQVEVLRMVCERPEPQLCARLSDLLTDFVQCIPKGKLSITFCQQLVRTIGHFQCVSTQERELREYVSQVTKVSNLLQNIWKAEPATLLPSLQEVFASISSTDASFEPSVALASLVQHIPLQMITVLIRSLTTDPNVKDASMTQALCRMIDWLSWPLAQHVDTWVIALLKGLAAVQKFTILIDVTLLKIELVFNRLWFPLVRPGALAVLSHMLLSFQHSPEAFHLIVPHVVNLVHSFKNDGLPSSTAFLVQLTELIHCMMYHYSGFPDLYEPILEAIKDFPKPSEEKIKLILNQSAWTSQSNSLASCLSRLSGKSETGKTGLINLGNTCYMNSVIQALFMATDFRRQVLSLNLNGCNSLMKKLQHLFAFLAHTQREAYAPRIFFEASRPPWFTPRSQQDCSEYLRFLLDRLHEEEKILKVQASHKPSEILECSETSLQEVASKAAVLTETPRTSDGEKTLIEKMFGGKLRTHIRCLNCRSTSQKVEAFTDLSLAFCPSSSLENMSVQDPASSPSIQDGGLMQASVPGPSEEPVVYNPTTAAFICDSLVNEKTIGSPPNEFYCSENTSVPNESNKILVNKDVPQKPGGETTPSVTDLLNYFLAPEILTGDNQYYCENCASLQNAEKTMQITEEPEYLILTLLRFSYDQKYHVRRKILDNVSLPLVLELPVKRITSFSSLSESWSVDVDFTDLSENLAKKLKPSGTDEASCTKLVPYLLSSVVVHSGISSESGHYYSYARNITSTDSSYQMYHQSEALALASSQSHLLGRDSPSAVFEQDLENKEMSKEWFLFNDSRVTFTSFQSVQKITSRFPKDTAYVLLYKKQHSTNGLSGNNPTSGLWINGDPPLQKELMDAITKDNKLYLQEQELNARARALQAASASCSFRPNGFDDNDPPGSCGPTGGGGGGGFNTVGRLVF
Outline: as §1

[4] = biological target: T3, USP39 (UniProt Q53GS9)
T3 sequence (whole entry): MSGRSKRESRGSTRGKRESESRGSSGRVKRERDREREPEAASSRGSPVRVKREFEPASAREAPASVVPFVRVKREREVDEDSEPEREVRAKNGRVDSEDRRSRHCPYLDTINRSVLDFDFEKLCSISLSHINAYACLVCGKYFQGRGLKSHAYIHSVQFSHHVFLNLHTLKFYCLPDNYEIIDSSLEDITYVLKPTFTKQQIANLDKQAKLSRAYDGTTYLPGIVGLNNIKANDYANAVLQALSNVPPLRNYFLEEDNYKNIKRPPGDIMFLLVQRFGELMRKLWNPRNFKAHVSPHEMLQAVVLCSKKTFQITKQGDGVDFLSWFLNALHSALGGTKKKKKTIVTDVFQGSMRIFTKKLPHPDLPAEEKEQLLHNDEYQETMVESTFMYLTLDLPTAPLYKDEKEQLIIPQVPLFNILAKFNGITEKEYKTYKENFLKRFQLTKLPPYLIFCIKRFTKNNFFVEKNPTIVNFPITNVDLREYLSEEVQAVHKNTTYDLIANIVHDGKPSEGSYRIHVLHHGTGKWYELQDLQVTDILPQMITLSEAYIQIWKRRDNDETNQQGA
Outline: as §1

[5] = biological target: T4, USP4 (UniProt Q13107)
T4 sequence (whole entry): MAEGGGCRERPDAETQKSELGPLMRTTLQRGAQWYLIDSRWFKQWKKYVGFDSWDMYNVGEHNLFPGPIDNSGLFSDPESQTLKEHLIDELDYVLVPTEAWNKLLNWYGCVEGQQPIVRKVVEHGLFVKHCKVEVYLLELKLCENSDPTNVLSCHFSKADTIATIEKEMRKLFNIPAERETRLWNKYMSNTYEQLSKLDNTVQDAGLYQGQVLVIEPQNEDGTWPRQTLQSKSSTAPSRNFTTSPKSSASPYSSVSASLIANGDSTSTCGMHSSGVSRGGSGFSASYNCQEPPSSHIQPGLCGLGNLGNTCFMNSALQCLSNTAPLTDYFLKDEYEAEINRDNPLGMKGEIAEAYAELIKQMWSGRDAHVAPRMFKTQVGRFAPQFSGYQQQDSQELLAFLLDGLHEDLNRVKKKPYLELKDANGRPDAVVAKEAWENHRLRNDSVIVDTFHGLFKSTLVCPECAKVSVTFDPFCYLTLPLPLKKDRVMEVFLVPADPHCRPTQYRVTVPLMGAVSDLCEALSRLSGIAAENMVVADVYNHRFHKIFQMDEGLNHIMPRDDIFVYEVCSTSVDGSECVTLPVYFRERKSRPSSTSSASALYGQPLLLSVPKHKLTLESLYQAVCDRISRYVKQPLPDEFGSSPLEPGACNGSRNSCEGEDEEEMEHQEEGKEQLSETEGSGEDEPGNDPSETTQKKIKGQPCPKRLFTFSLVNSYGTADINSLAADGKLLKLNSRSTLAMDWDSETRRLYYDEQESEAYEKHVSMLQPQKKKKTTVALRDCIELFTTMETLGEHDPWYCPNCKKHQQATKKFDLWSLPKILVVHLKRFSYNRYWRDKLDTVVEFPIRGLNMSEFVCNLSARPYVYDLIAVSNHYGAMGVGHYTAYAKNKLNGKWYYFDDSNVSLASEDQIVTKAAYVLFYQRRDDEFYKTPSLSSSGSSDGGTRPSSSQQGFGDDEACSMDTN
Outline: as §1

Measured: log2 ratio of Biotin-Ahx-Ub-VS probe labelling

Chain of USP34 (Q70CQ2 whole entry, the tested form may be a part): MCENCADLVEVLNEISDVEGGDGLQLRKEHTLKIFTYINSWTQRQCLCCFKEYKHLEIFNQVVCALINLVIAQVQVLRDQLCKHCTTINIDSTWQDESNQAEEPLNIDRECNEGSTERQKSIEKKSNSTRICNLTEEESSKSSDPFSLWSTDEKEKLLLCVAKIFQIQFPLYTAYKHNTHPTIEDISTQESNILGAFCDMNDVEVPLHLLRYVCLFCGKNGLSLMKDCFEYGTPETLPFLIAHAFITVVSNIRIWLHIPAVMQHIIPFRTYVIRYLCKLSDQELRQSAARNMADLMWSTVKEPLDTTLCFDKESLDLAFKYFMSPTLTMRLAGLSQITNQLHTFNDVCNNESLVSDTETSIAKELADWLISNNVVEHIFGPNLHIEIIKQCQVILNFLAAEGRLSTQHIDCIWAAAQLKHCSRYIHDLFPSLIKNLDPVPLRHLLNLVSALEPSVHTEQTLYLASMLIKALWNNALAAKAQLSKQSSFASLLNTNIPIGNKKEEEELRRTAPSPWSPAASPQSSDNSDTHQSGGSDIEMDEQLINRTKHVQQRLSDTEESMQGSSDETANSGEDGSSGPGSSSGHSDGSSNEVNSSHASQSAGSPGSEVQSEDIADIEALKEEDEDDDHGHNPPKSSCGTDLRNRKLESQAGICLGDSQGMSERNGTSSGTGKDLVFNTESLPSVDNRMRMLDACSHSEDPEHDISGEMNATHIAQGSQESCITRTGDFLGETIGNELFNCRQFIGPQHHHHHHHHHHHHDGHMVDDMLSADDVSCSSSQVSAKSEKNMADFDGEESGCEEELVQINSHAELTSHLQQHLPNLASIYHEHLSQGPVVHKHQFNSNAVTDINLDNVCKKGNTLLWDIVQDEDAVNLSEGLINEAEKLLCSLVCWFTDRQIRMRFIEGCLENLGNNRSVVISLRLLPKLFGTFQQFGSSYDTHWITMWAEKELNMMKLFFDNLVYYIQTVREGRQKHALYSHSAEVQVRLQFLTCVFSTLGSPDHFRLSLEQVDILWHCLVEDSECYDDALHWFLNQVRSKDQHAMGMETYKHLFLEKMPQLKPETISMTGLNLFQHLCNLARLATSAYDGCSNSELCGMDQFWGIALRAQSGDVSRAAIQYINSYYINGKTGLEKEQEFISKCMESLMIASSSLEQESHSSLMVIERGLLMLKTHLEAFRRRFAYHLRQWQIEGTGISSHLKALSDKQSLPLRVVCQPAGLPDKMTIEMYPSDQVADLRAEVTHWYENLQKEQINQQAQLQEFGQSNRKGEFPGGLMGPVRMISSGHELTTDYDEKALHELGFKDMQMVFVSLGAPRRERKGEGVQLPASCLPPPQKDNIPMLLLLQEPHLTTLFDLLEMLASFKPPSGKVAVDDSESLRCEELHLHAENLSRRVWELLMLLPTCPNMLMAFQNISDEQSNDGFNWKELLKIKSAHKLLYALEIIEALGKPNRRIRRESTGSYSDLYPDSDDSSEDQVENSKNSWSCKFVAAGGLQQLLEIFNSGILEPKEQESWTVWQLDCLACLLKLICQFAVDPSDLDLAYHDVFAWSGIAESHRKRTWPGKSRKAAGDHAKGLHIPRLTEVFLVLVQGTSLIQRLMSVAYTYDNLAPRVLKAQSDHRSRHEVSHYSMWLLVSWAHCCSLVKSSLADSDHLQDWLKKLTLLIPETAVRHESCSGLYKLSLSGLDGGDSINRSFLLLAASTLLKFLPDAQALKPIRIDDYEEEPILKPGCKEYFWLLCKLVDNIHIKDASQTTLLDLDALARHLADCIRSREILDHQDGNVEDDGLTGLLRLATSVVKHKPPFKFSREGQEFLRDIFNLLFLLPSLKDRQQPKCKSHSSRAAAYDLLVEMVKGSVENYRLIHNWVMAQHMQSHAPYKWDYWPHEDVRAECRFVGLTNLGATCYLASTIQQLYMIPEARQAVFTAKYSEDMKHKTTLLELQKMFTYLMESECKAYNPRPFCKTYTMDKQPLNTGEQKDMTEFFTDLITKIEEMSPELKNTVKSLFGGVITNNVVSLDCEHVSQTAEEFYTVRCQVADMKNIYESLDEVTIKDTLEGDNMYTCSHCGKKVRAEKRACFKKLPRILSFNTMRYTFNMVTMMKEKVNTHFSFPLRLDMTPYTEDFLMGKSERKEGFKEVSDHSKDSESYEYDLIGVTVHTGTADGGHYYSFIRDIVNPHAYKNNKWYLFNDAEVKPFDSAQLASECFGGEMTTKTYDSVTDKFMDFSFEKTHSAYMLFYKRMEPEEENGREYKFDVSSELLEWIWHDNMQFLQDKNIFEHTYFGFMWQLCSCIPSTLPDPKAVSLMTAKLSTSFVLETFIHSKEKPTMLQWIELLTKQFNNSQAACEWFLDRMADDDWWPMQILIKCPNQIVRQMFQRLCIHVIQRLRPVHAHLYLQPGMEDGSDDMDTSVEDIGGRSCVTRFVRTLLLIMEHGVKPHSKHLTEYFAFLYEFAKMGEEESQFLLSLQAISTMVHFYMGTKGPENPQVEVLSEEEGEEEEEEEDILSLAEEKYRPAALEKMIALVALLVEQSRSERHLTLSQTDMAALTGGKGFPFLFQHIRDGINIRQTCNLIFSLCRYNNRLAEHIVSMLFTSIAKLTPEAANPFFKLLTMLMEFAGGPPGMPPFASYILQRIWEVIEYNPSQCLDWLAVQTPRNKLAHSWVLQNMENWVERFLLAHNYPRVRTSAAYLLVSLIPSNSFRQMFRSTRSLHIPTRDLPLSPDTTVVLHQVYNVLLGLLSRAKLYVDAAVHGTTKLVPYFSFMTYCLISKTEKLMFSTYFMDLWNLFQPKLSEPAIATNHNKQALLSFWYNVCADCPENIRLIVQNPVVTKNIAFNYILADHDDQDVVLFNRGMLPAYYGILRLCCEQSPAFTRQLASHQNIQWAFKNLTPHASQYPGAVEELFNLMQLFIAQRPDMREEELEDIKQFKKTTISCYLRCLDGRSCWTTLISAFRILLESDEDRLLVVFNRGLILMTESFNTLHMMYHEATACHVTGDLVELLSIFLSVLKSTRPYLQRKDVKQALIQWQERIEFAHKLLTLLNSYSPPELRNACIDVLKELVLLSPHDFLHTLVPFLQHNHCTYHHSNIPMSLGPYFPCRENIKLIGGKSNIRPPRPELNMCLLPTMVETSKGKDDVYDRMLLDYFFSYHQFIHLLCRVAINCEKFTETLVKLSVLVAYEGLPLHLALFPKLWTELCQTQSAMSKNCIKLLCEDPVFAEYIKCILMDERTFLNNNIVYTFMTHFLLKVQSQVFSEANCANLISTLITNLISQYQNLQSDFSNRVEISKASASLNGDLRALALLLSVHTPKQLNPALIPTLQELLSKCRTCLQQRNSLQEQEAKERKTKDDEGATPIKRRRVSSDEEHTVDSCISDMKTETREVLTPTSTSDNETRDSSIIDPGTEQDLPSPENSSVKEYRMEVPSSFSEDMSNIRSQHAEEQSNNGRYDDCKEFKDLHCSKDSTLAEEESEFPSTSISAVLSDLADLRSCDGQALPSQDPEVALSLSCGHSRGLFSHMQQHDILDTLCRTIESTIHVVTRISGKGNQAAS

CC(NC(=O)CCl)c1ccc2[nH]ncc2c1 (stereo not given)
inactive: [1] -0.271 | [2] -0.00241 | [3] -0.222 | [4] -0.146 | [5] -0.324
